High-throughput results as filed in PubChem BioAssay.
In the library only some 19% were active in any assay of this set; here they are far more common.
HT1080 IDH1KD tx: qHTS for induction of synthetic lethality in tumor cells producing 2HG: qHTS for the HT-1080-IDH1KD cell line | HT-1080 IDH1 knockdown viability, ATP luminescence, 48 h | Potency, µM (top dose mostly 46.1 µM), for inactives: at the top dose activity, negative = toxicity, most hits filed as cytotoxic | 360,000 compounds, 2% hits;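 note: potency is the fitted concentration of half-maximal effect; 0% = DMSO wells and -100% = cell-free medium wells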
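Knockdown cells (IDH1KD HT-1080) received compounds 2 h after plating at 750 cells/well and were kept 48 h at 37 °C in 5% FBS RPMI. A CellTiter-Glo luminescence read gave % activity for curve fitting.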
IL1B secr inh: qHTS for Inhibitors of Inflammasome Signaling: IL-1-beta AlphaLISA Primary Screen. activity change, % at 57.5 µM. THP-1 LPS/ATP IL-1B secretion, AlphaLISA, 16 h; hits give low values. AID 743279, 2014. 360,000 compounds, 4.7% hits; in the data active = activity change below about -50%; inconclusive = mostly about -30% to -49%
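THP-1 cells pretreated 1 hr with compounds (up to 57.5 uM final), then stimulated with LPS (250 ng/mL final) plus ATP (1.25 mM final); secreted IL-1B measured by AlphaLISA after 16 hr, decreased signal indicating inhibition.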
ELG1 repair inh: qHTS screen for small molecules that inhibit ELG1-dependent DNA repair in human embryonic kidney (HEK293T) cells expressing luciferase-tagged ELG1; HEK293T ELG1-luciferase reporter, luminescence, 16 h; DNA damage induced by 5-fluorouridine; Potency, µM (top dose mostly 46.1 µM), for inactives: at the top dose activity change, negative = inhibition, actives largely listed as inhibitors; 330,000 compounds, 2.3% hits; note: potency is the fitted concentration of half-maximal effect; nearly all actives have a fitted effect of over 55% in size
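Reporter activity after DNA damage by 5-fluorouridine is monitored. Compound-treated cells incubate 16 hr at 37 °C, then ONE-Glo is added for 30 min before luminescence reading.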
TDP1 cell noCPT: qHTS for Inhibitors of human tyrosyl-DNA phosphodiesterase 1 (TDP1): qHTS in cells in absence of CPT; Potency, µM (highest dose often 46.2 µM), for inactives: at the highest dose activity change, negative = growth inhibition, hits mostly inhibitors; DT40 Tdp1-/- hTDP1 cells, no CPT, ATP luminescence, 48 h; 420,000 compounds, 15% hits; note: potency is the fitted concentration of half-maximal effect; nearly all actives have a fitted effect of over 55% in size
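Chicken DT40 Tdp1-/- cells stably complemented with human TDP1 were seeded at 400 cells/well with DMSO in place of 20 nM camptothecin. After compound pinning, cells grew at least 48 hr at 37 °C; viability read by CellTiter-Glo luminescence.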
DT40 TDP1 CPT: qHTS for Inhibitors of human tyrosyl-DNA phosphodiesterase 1 (TDP1): qHTS in cells in presence of CPT | chicken DT40 Tdp1-/-;hTDP1 cells + 20 nM CPT, ATP luminescence, 48 h | Potency, µM (doses to about 46.2 µM), inactives show at the top dose activity change, negative = growth inhibition, actives largely listed as inhibitors | 420,000 compounds, 12% hits | AID 686979, 2013; note: potency is the fitted concentration of half-maximal effect; nearly all actives have a fitted effect of over 55% in size
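Chicken DT40 Tdp1-/- cells complemented with human TDP1, 400 cells/well, exposed to compounds plus 20 nM camptothecin for at least 48 h at 37 C; viability read as ATP content by CellTiter-Glo luminescence.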
HT1080-NT tox: qHTS for induction of synthetic lethality in tumor cells producing 2HG: qHTS for the HT-1080-NT fibrosarcoma cell line; Potency, µM (top dose mostly 46.1 µM), without a hit: at the highest dose activity, negative = less viability, hits mostly cytotoxic; HT-1080-NT fibrosarcoma viability, CellTiter-Glo ATP luminescence, 48 h; 360,000 compounds, 1.6% hits;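 note: NT is the 2HG producing partner of a matched IDH1 knockdown line; potency is the fitted concentration of half-maximal effect; 0% = DMSO-treated cells and -100% = media-only wells without cells; nearly all actives have a fitted effect of over 55% in size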
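Fibrosarcoma NT cells, 750 per well in 5% FBS RPMI, were exposed to compound for 48 hours. Viability: CellTiter-Glo luminescence.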
* = called active by the depositor; ? = inconclusive; . = no result shown; ! = not active in a repeat; [ ] = dose if it differs, or a comment. Unless noted, calls come from the whole dose curve; as a rule, active = well fitted curve in the direction sought with a large enough effect; inconclusive = small, poorly fitted or top-dose-only effect, or another doubt; inactive = no such curve, though single readings can be large; an effect the other way counts as inactive or inconclusive. Unless noted, % is set by controls: 0 for no effect and ±100 for the full control effect.

SMILES	HT1080 IDH1KD tx	IL1B secr inh	ELG1 repair inh	TDP1 cell noCPT	DT40 TDP1 CPT	HT1080-NT tox
C=CC[C@H](CC(=O)N(CCO)Cc1ccccc1)C(=O)NCCOC(=O)[C@@H](CC=C)CC(=O)OC(C)(C)C	-2%	-2	-5%	?	23µM*	3%
O=C(NCc1cccnc1)C1CCN(Cc2cc3ccccc3n2Cc2ccccc2)CC1	.	.	.	13µM*	?	.
Cc1ccc(-n2nc3c(=O)n(CCCC(=O)NCCc4ccccc4Cl)nc(C)c3c2C)cc1	.	.	.	15µM*	8.2µM*	.
CCCn1c(C(O)c2ccc(C)cc2)nc2ccccc21 (stereo not drawn)	0%	2	-6%	?	?	3%
CCOc1ccc(-c2nc(CSCC(=O)NCCc3ccccc3)c(C)o2)cc1	.	.	.	18µM*	?	.
COc1ccc(N2CCN(C(=O)c3ccc(C)c(NC(=O)c4nsc5ccccc45)c3)CC2)cc1	.	.	.	?	26µM*	.
O=C(O)COCC(=O)Nc1ccc(OCCc2ccccc2)cc1	1%	8	21%	2%	13%	4%
COc1ccc(NC(=O)COC(=O)c2cccn2C)cc1S(=O)(=O)N1CCCCC1	0%	-2	?	?	0%	-8%
Cc1ccc([C@H]2C[C@@H](O)[C@H](n3cc(C4CC4)nn3)CN2C(=O)C2CCCCC2)cc1	-13%	16	.	?	-108%	-1%
CCN(CC)S(=O)(=O)c1ccc(C(=O)NCCOC(=O)c2ccc(F)cc2F)cc1	20%	10	0%	?	-14%	15%
Cc1ccc(NC(=O)c2ccc(NC(=O)c3ccccc3)cc2)cc1C	?	0	?	?	13µM*	?
COc1cccc(-c2nc(-c3ccccn3)no2)c1OC	19%	-11	?	?	23µM*	12%
Cc1ccc2nc(-c3ccc(F)cc3)c(CC3CCCCC3)n2c1	-14%	15	.	?	?	-2%
CC(=O)c1sc2nc(C)cc(C)c2c1N	-24%	-8	-4%	?	-23%	2%
Cc1ccc(/C=C/C(=O)Nc2ccccc2C(N)=O)o1	.	.	.	10µM*	?	.
O=C(c1ccc(CS(=O)c2cccc(Cl)c2)o1)N1CCN(c2ccccn2)CC1 (stereo not drawn)	?	82	?	9.2µM*	?	?
Cc1nc(NNC(=O)c2ccc(Cl)cc2Cl)cc(-c2ccccc2)n1	?	-2	5%	-24%	-15%	?
c1ccc(Cc2nc(-c3ccccn3)no2)cc1	6%	-23	?	0%	0%	-5%
CC(C)NC(=O)[C@@H]1CSC2c3ccccc3C(=O)N21 (stereo partly drawn)	4%	2	11%	1%	5%	2%
Cn1nc(NC(=O)CC(C)(C)CC(=O)O)c2ccccc21	-11%	23	12%	-10%	-1%	0%
COc1ccc(CNC(=O)CCSCc2ccccc2C)cc1	12%	41	7%	6%	7%	5%
O=C1[C@H](Cc2ccccc2)NCC=CC[C@@H](c2ccc(Cl)cc2)N1Cc1ccccc1	-21%	?	.	10µM*	?	-19%
COc1cc(CCC(=O)Nc2cccc(S(=O)(=O)N(C)C)c2)cc(OC)c1OC	8%	8	?	26µM*	?	7%
CC(=O)N1CCN(S(=O)(=O)c2cccc(C(=O)NNC(=O)Cn3nc(C)cc3C)c2)CC1	0%	1	17%	2%	7%	8%
OC(CN1CCNCC1)Cn1ccc2ccccc21 (stereo not drawn)	.	.	1%	.	.	.
SMILES	HT1080 IDH1KD tx	IL1B secr inh	ELG1 repair inh	TDP1 cell noCPT	DT40 TDP1 CPT	HT1080-NT tox
Cc1ccc(C(=O)O/N=C/c2ccc(N(C)C)cc2)cc1	21%	-4	?	7%	0%	11%
Cc1ccccc1C(=O)OCc1cc(=O)n2nc(C(C)C)sc2n1	.	.	.	-23%	3%	.
COc1ccc(-c2nnc(C3CCN(S(=O)(=O)c4ccc(C)c(C)c4)CC3)o2)cc1	.	.	.	26µM*	?	.
COc1ccc(/C=C(/C(=O)NCc2ccccc2)c2ccccc2)cc1	1%	-8	?	21µM*	?	0%
COc1ccc(NC(=S)N2CCC(C(=O)c3ccc(C)cc3)CC2)cc1	-14%	-23	-5%	8.2µM*	?	-1%
FC(F)(F)c1cccc(NC(=S)Nc2ccc(Cl)c(Cl)c2)c1	?	-87*	?	13µM*	?	?
C=CCN1C(=O)C(C)(C)N(C(C)=O)c2ccccc21	-1%	1	-9%	5%	-14%	4%
COC(=O)c1cc(C(=O)N2CCN(c3cccc(C)c3C)CC2)cc([N+](=O)[O-])c1	2.3µM*	31	?	2.6µM*	5.8µM*	1.8µM*
Cc1cc(S(=O)(=O)n2ccnc2C(C)C)cc([N+](=O)[O-])c1C	.	.	.	-3%	2%	.
COc1cc(NC(=O)c2cc3c(=O)oc4ccc(C)cc4c3s2)cc(OC)c1OC	.	.	.	-8%	-2%	.
COC(=O)c1ccc(Oc2nc(Nc3ccccc3)nc(N(C)C)n2)cc1	5%	-1	?	21µM*	?	-1%
Cc1cc(C(=O)N/N=C/c2ccc(Cl)c([N+](=O)[O-])c2)c(C)n1-c1ccc(F)cc1	21µM*	-53*	?	15µM*	23µM*	?
